A selection: hits, their analogues and other compounds. The true share with any hit is near 3.5%.
BoNT F protease – inhibitors of Botulinum neurotoxin F light chain protease | Multiplex microsphere protease cleavage assay, flow cytometry | inhibition, % at 10 µM | 0.22% of 360,000 active; in the data active = inhibition above about 35%, passing the limit was not always enough; inconclusive = no clear call, values can overlap the other calls; also: plate controls were buffer without enzyme for full effect and enzyme alone for no effect
Bead autofluor – flagged as autofluorescent in microsphere protease counterscreen; fluorescence intensity (no concentration beside the values); compound autofluorescence counterscreen, microsphere flow cytometry; stronger effect = higher value; 3.1% of 360,000 active; in the data active = fluorescence intensity above about 16000; inconclusive = no clear call, values can overlap the other calls
BoNT A protease – inhibitors of Botulinum neurotoxin A light chain protease; inhibition, % at 10 µM; 0.17% of 360,000 active; multiplex microsphere protease substrate cleavage, flow cytometry; in the data active = inhibition above about 30%; inconclusive = no clear call, values can overlap the other calls; also: plate controls were buffer without enzyme for full effect and enzyme alone for no effect
Anthrax LF prot – blocks Bacillus anthracis lethal factor protease; P15917; multiplex microsphere protease cleavage assay, LF; inhibition, % at 10 µM; 0.12% of 360,000 active; in the data active = inhibition above about 30%; inconclusive = no clear call, values can overlap the other calls; also: plate controls were buffer without enzyme for full effect and enzyme alone for no effect
Target sequence (P15917 whole entry, looked up): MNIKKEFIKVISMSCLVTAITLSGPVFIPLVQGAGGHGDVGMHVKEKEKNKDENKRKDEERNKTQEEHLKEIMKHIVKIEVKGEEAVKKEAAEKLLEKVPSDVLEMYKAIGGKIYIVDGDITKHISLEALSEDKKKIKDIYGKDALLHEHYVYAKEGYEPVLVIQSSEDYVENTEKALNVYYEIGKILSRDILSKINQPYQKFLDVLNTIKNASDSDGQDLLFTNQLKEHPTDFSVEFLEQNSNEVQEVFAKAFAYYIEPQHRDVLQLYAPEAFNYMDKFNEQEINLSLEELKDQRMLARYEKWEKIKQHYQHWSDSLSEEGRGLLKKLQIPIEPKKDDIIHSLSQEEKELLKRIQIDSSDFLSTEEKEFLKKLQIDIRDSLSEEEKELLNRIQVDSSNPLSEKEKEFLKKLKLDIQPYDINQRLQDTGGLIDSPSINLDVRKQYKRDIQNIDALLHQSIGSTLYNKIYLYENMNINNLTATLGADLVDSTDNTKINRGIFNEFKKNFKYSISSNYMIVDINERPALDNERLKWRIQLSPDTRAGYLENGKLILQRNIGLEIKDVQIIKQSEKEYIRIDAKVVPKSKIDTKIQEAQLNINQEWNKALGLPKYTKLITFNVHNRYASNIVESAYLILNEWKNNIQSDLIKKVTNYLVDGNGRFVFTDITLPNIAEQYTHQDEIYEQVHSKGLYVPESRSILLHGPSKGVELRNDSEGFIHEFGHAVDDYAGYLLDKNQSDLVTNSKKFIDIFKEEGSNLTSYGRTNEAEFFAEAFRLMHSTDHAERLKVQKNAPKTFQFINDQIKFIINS
BoNTA LC inh 1 – BoNT/A light chain protease inhibition | shares compounds with BoNT F protease | multiplex microsphere protease assay, flow cytometry | inhibition, % at 10 µM | 3% of 720 active; in the data active = inhibition above about 32%
BoNTF LC inh 1 – BoNT/F light chain protease inhibition; 720 tested, under 10 active; shares compounds with BoNT F protease; multiplex microsphere protease cleavage assay, flow cytometry; inhibition, % at 10 µM
Anthrax LF CP1 – blocks anthrax lethal factor protease. shares compounds with BoNT F protease. multiplex microsphere protease cleavage assay, LF. inhibition, % at 10 µM. 720 tested, under 10 active. AID 602142
Numbers without * were called inactive; ? = inconclusive; . = no result shown. Unless noted, no rule for the calls is given here.

SMILES | BoNT F protease | Bead autofluor | BoNT A protease | Anthrax LF prot | BoNTA LC inh 1 | BoNTF LC inh 1 | Anthrax LF CP1
COc1ccc(-c2c(C)nn3c(N)c(-c4ccccc4)cnc23)cc1OC | 40* | 4470 | -6 | -2 | 0 | -4 | -3
O=c1c(Cl)c2oc3ccccc3nc-2c2ccccc12 | 6 | 6118 | 47* | 25 | 32* | 8 | 23
Cc1cc(C)c2cc3c(N)c(C(=O)N4CCOCC4)sc3nc2c1 | 4 | 2728 | 8 | 3 | 1 | 2 | -6
Cc1ccc2[nH]c(CNC(=O)C3CCCCC3)cc2c1 | -86 | 2959 | 93* | 3 | -1 | -10 | -2
COc1ccc(CN2CCN(c3ccccc3OC)CC2)c(OC)c1 | -8 | 4077 | -7 | 2 | . | . | .
Cc1ccc(-c2cnco2)cc1 | ? | 4486 | ? | 30* | 1 | -2 | 6
CCCCNCCOCCOc1ccc(C)cc1[N+](=O)[O-] | 46* | ? | 22 | ? | 2 | 1 | 1
O=C(O)C1Nc2c(C(F)(F)F)ccc(Cl)c2C2C=CCC12 (stereo unspecified) | -19 | 3213 | -4 | 40* | 1 | -3 | -6
C[C@@H]1CN([C@H](C)CO)S(=O)(=O)c2ccc(C#CC3CCCC3)cc2O[C@H]1CN(C)C(=O)Cc1ccccc1 | -8 | 4071 | 0 | 3 | . | . | .
c1ccc(-c2ncc3ccccn23)cc1 | -2 | 5898 | 2 | -1 | 0 | -7 | 1
CCN(Cc1ccccc1)C(c1cc2cc(C)ccc2[nH]c1=O)c1nnnn1CCOC (stereo unspecified) | 5 | 4288 | 1 | -2 | 1 | -1 | 1
O=C(NCS(=O)(=O)c1ccccc1)c1ccccc1 | 36* | 4447 | 2 | -2 | 1 | 2 | 4
Cc1cccc(NC(=O)CCSc2ccccn2)c1 | -26 | 2124 | -2 | 0 | . | . | .
CCCC(=O)Nc1nnc(SCC(=O)NCc2ccc3c(c2)OCO3)s1 | 40* | 4423 | 7 | -4 | -1 | -6 | -5
O=c1[nH]cnc2sc3c(c12)CCN(Cc1ccccc1)C3 | -3 | 3721 | 3 | 1 | . | . | .
COC(=O)CSc1nc(N)c2c3c(sc2n1)C(c1ccccc1)SC(c1ccccc1)C3 (stereo unspecified) | 1 | 2397 | 30* | 7 | 2 | 2 | -3
O=C(Nc1c(Cl)cc(Cl)cc1C(=O)NCCN1CCOCC1)c1cccc([N+](=O)[O-])c1 | -4 | 2526 | 1 | 0 | . | . | .
COc1cccc(C(=O)Nc2ccc(-n3nncc3C(C)(C)C)cc2)c1 | -2 | 3967 | 0 | 4 | . | . | .
Clc1cccc(OCc2nc(-c3ccncc3)no2)c1 | 44* | 2544 | 4 | -2 | 1 | -5 | 1
Cc1cccc(NC(=O)CSc2nnc([C@@H](N)Cc3ccccc3)o2)c1C | 1 | 9722 | 1 | -7 | . | . | .
Cc1cc(OCC(=O)OCC(=O)Nc2cc(S(=O)(=O)N3CCOCC3)ccc2Cl)ccc1Cl | -17 | 3818 | -1 | -8 | . | . | .
CC1(C(=O)NS(=O)(=O)c2cccc(F)c2)CCN1C(=O)Cc1cccs1 (stereo unspecified) | -4 | 3865 | 0 | -4 | . | . | .
CC(=O)c1ccc(S(=O)(=O)Nc2ccc(C(=O)N3CCC3)cc2)cc1 | 40* | 4779 | -2 | 0 | -1 | -2 | -4
Cc1c(NC(=O)CSc2nnc(C(C)N(C)C)n2-c2ccccc2)c(=O)n(-c2ccccc2)n1C (stereo unspecified) | -1 | 3072 | 0 | -8 | . | . | .
Cn1c(=O)c2c3c(sc2n2cnnc12)CCC3 | -2 | 3279 | 0 | -1 | . | . | .
SMILES | BoNT F protease | Bead autofluor | BoNT A protease | Anthrax LF prot | BoNTA LC inh 1 | BoNTF LC inh 1 | Anthrax LF CP1
Cc1ccc(C(=O)N(CCC2=CCCCC2)c2c(N)n(Cc3ccccc3)c(=O)[nH]c2=O)o1 | -5 | 5952 | 31* | ? | -2 | -10 | 2
CCn1c(=O)c(C(=O)Nc2cccnc2)c(O)c2ccccc21 | 40* | 6137 | 5 | 4 | -2 | -3 | 1
CCN(CC)c1nc(Nc2ccc([N+](=O)[O-])cc2)nc(N(CC)CC)n1 | ? | 4651 | -1 | -5 | . | . | .
CCN(CC)c1nc2c(c(=O)[nH]c(=O)n2C)n1CCOc1ccccc1 | ? | 3303 | -3 | 12 | . | . | .
Cc1cccc2cc3c(N)c(C(=O)N4CCc5ccccc54)sc3nc12 | 3 | 3244 | 13 | 4 | 3 | 3 | 1
COc1ccc(-n2c(=O)c3c4c(sc3n(CC(=O)NC3CCCC3)c2=O)CCCC4)c(OC)c1 | 4 | 4365 | -1 | -6 | . | . | .
CCN(CC)C(=O)C1=C(C)N(Cc2ccc(C(C)(C)C)cc2)C(=O)C(CC(=O)NCC2CCCCC2)C1 (stereo unspecified) | -1 | 3571 | 0 | -2 | . | . | .
COc1cc(OC)cc(C(=O)Nn2cnnc2)c1 | ? | 3694 | 3 | 37* | 0 | -6 | -2
O=C(Nc1ccc(CN2CCOCC2)cc1)c1ccc(F)cc1 | 35* | 3717 | 0 | 1 | 0 | -3 | 3
COc1cc(NC(=O)N2CCc3nc(NCc4cccc(Oc5ccccc5)c4)ncc3C2)cc(OC)c1OC | 0 | 3077 | 0 | -10 | . | . | .
C[C@@H]1CN([C@@H](C)CO)S(=O)(=O)c2ccc(Br)cc2O[C@H]1CN(C)C(=O)c1ccncc1 | 6 | 3544 | 0 | -3 | . | . | .
COc1ccccc1Cc1c(-c2ccco2)nc2ccc(C)cn12 | 4 | 5359 | 3 | 7 | . | . | .
Cc1ccc(NC(=O)c2ccc(OCC3CCCO3)cc2)cc1Cl (stereo unspecified) | -3 | 3691 | 0 | -3 | . | . | .
COc1ccc2nc(C)cc(Nc3ccc(C(=O)O)cc3)c2c1 | 39* | 3557 | -2 | -3 | -1 | -3 | 2
O=C(NNC(=O)c1cc(OCC(F)(F)F)ccc1OCC(F)(F)F)c1cccc(C(F)(F)F)c1 | -2 | 2889 | 0 | -2 | . | . | .
O=C(Nc1cccc(O)c1)c1cccc(S(=O)(=O)Nc2cccc(O)c2)c1 | -20 | 3622 | 4 | -3 | 0 | -4 | -2
COc1ccc(/C(O)=C/c2nc3ccccc3n(-c3ccccc3)c2=O)cc1 | 37* | 7212 | 2 | 5 | 5 | 4 | 3
Cn1c(=O)c2cc3ccccc3nc2n(C)c1=O | ? | 4208 | -1 | 30* | 0 | -1 | 2
O=c1[nH]c(=S)[nH]c2c1[C@H](CCc1cccc(Cl)c1)O[C@H](C1CCCC1)C2 | -6 | 6027 | 0 | 4 | . | . | .
COc1cc(NC(=O)COC(=O)CNC(=O)C23CC4CC(CC(C4)C2)C3)cc(OC)c1 | -9 | 3288 | -1 | -4 | . | . | .
Cc1ccc(C(=O)Nc2ccccc2C(=O)O)cc1S(=O)(=O)Nc1ccc(Br)cc1 | . | . | . | . | 0 | -7 | 2
Cc1cc(Cl)c2c(c1)[C@]1(C(=O)N2)[C@@H]2C(=O)N(Cc3ccccc3)C(=O)[C@@H]2[C@@H]2CCCN21 | -12 | 4676 | 0 | 3 | . | . | .
COc1ccc(-n2cc(CNCCCn3ccnc3)c(-c3cccc(F)c3)n2)cc1 | 37* | 2583 | 4 | -2 | -1 | -15 | -4
COC(=O)[C@@]1(Cc2ccc(F)cc2)[C@H]2c3cc(C(=O)N(C)C)n(CCc4c[nH]c5ccc(O)cc45)c3C[C@H]2CN1C(=O)c1ccccc1 | -23 | 6094 | -1 | 1 | . | . | .
CCN1C(=O)N[C@@H](c2cccs2)C(C(=O)OC)=C1C | 1 | 4040 | 0 | 4 | . | . | .
COc1ccc(N2CC(O)(c3ccc(C)cc3)[N+]3=C2CCCC3)cc1 (stereo unspecified) | 1 | 3530 | 0 | 4 | . | . | .

Source: PubChem BioAssay
